Experimental data taken from PubChem BioAssay (NCI).
Several values for one entry are separate records, joined by “and”; a condition that tells them apart may be missing. Equal values may be shown once. This is part of a sample that, as a whole, favours compounds with a hit. Of some 83,000 tested, about 20% had one in any assay.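 Values shown are percent growth following 48 h exposure of cells in 96-well plates to a single concentration of compound; below 10 was considered active.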 Activity calls are given as the source filed them.

What was measured:
Experiment in all cases: NCI-60 one-dose screen, 48 h (100 = growth as untreated, 0 = no growth, -100 = all killed)
T-47D breast = details: 10 µM unless noted
BT-549 breast = details: 10 µM unless noted
MDA-MB-435 melanoma = details: 10 µM unless noted
MCF7 breast = details: 10 µM
HCT-116 colon = details: 10 µM unless noted
HCC-2998 colon = details: 10 µM unless noted
KM12 colon = details: 10 µM unless noted
SW-620 colon = details: 10 µM unless noted

| Compound | growth (T-47D breast) | growth (BT-549 breast) | growth (MDA-MB-435 melanoma) | growth (MCF7 breast) | growth (HCT-116 colon) | growth (HCC-2998 colon) | growth (KM12 colon) | growth (SW-620 colon) |
| --- | --- | --- | --- | --- | --- | --- | --- | --- |
| O=C1C2=C(Nc3cc([N+](=O)[O-])ccc3N2)OC1c1c2ccccc2cc2ccccc12 (centres undefined) | 47.4% (inactive) | 23.3% (inactive) | 73% (inactive) | 22.3% (inactive) | 15.5% (inactive) | 72.6% (inactive) | 16.7% (inactive) |  |
| Oc1c(Br)c(Br)c(O)c(Br)c1Br | 25.2% (inactive) | 95.3% (inactive) | 106% (inactive) | 67% (inactive) | 96.2% (inactive) | 128% (inactive) | 110% (inactive) |  |
| N#CSCc1ccc(CSC#N)c(Cl)c1 | 68.4% (inactive) | 56.5% (inactive) |  | 22.7% (inactive) | 43.6% (inactive) | 102% (inactive) |  | 25.4% (inactive) |
| C1=C(c2ccccc2)C(c2ccc(OCCN3CCCCC3)cc2)Oc2ccccc21 (centres undefined) | 26.1% (inactive) | 72.9% (inactive) | 18.7% (inactive) | 6.42% (active) | 46.6% (inactive) | 34.1% (inactive) |  |  |
| CC(C)c1ccc2nc3ccc(C(=O)NCCN4CCN(c5ccccc5)CC4)cn3c(=O)c2c1 | 28.5% (inactive) | 51.3% (inactive) | 58.7% (inactive) | 58.8% (inactive) | 53.6% (inactive) | 75.9% (inactive) | 67.2% (inactive) |  |
| C/C=C1\SC(=S)NC1=O | 92.6% (inactive) | 95.7% (inactive) | 101% (inactive) | 86.9% (inactive) | 96.9% (inactive) | 85% (inactive) | 106% (inactive) |  |
| O=C(Oc1cccc2cccnc12)c1ccccc1 | 38.6% (inactive) and 95.2% (inactive) | 101% (inactive) and 107% (inactive) |  | 55.1% (inactive) and 102% (inactive) | 32.8% (inactive) and 102% (inactive) | 108% (inactive) and 104% (inactive) |  | 49.7% (inactive) and 104% (inactive) |
| O=C1c2ccccc2C(=O)N1c1ccccc1 | 95.7% (inactive) | 107% (inactive) | 98.7% (inactive) | 96.6% (inactive) | 105% (inactive) | 102% (inactive) | 107% (inactive) |  |
| OC(CNc1ccnc2cc(Cl)ccc12)CNc1ccnc2cc(Cl)ccc12 | 9.13% (active) | 85.2% (inactive) | -43.6% (active) | 18.5% (inactive) | 5.7% (active) | 46.1% (inactive) | 44.5% (inactive) |  |
| COC(=O)c1nc(=S)[nH]c(C(=O)OC)c1C(=O)c1ccc2ccccc2c1 | 86.5% (inactive) | 131% (inactive) | 104% (inactive) | 94.4% (inactive) | 107% (inactive) | 113% (inactive) | 107% (inactive) |  |
| CN(C)CCOc1ccc2c(c1)C(=O)/C(=C\c1ncc([N+](=O)[O-])n1C)C2 | 25.4% (inactive) |  | -73.6% (active) | -30.7% (active) | -5.59% (active) | -86.1% (active) |  | -31.6% (active) |
| C=C(Cl)C(=NC(C)(C)C)Nc1ccccc1C | 64% (inactive) | 102% (inactive) |  | 66.6% (inactive) | 66.5% (inactive) | 113% (inactive) |  |  |
| CNc1ccc(N)cc1 | 119% (inactive) | 87.6% (inactive) |  | 96.3% (inactive) | 107% (inactive) | 100% (inactive) | 107% (inactive) |  |
| Nc1ncnc2c1ncn2C1OC(CO)C(O)C1O (centres undefined) | 109% (inactive) and 9.96% (active) and 90.6% (inactive) | 101% (inactive) and 47.6% (inactive) and 123% (inactive) |  | 107% (inactive) and 10.7% (inactive) and 97% (inactive) | 108% (inactive) and 65% (inactive) and 90% (inactive) | 105% (inactive) and 31.2% (inactive) and 107% (inactive) | 116% (inactive) and 112% (inactive) and 114% (inactive) | 112% (inactive) and 85.1% (inactive) and 106% (inactive) |
| O=C1N[C@H]2[C@H](CS[C@H]2CCCCC(=O)N(CCP(c2ccccc2)c2ccccc2)CCP(c2ccccc2)c2ccccc2)N1 | 74.8% (inactive) | 96.9% (inactive) |  | 20.9% (inactive) | 35.5% (inactive) | 88.9% (inactive) | 59.9% (inactive) | 88.7% (inactive) |
| O=C1OCc2cccc3cccc1c23 | 114% (inactive) |  |  | 86.3% (inactive) | 104% (inactive) | 106% (inactive) |  | 98.2% (inactive) |
| Cc1ccc2nc(C[n+]3ccc4ccccc4c3)ccc2c1 | 32.2% (inactive) | 21.7% (inactive) |  | 35.6% (inactive) | 53.5% (inactive) | 71.2% (inactive) | 56.4% (inactive) | 80.2% (inactive) |

| Compound | growth (T-47D breast) | growth (BT-549 breast) | growth (MDA-MB-435 melanoma) | growth (MCF7 breast) | growth (HCT-116 colon) | growth (HCC-2998 colon) | growth (KM12 colon) | growth (SW-620 colon) |
| --- | --- | --- | --- | --- | --- | --- | --- | --- |
| O=C1C=CC(=O)N1C1c2ccccc2-c2ccccc21 | 73.6% (inactive) |  | 110% (inactive) | 85.8% (inactive) | 97.9% (inactive) | 114% (inactive) | 107% (inactive) | 14.7% (inactive) |
| S=C(NCCNC(=S)[S][Sn]([c]1ccccc1)([c]1ccccc1)[c]1ccccc1)[S][Sn]([c]1ccccc1)([c]1ccccc1)[c]1ccccc1 | -75.7% (active) | -78.8% (active) |  | -99.8% (active) | -82.8% (active) | -82.4% (active) | -99.4% (active) |  |
| C[N+](C)=c1ccc2nc3c(cc(NCCCNc4cc5oc6cc(=[N+](C)C)ccc-6nc5c5ccccc45)c4ccccc43)oc-2c1 | 46.2% (inactive) | 61.6% (inactive) |  | -52.4% (active) | -36.9% (active) | 23.7% (inactive) | 17.5% (inactive) | -25.5% (active) |
| Cc1cc2nc(CS)[nH]c2cc1C | 74.3% (inactive) |  |  | 82.9% (inactive) | 58.1% (inactive) | 102% (inactive) | 88% (inactive) |  |
| N#CC1C(=O)SC2c3ccccc3C(=O)c3ccccc3C12 (centres undefined) | 89% (inactive) | 101% (inactive) |  | 98.9% (inactive) | 102% (inactive) | 102% (inactive) | 96.6% (inactive) | 101% (inactive) |
| CN(C)c1ccc(C(=C2C=CC(=[N+](C)C)C=C2)c2ccc(N(C)C)cc2)cc1 (tested in a mixture with another compound) | -92.4% (active) |  |  | -92.3% (active) | -76% (active) | -80.3% (active) | -95.3% (active) |  |
| CCCCCC(CCCCC)C(=O)O | 100% (inactive) |  | 123% (inactive) | 100% (inactive) | 109% (inactive) | 119% (inactive) | 109% (inactive) | 110% (inactive) |
| CCC(CCCN(CC)CCc1ccccc1)OC(=O)c1cc(OC)c(OC)c(OC)c1 (centres undefined) | 77.8% (inactive) | 99.6% (inactive) |  | 85.9% (inactive) | 75.3% (inactive) | 96.4% (inactive) |  |  |
| COC(=O)c1nc(=S)[nH]c(C(=O)OC)c1C(=O)c1ccccn1 | 51.5% (inactive) | 50.3% (inactive) |  | 14.6% (inactive) | 17.9% (inactive) | 45.3% (inactive) | 24.6% (inactive) |  |
| Nc1nc(N)c2c(ccc3c2ccn3Cc2cccc([N+](=O)[O-])c2)n1 | -67% (active) | -91.4% (active) |  | -79.2% (active) | -84.9% (active) | -86% (active) | -92.3% (active) | -91.8% (active) |
| Oc1ccc(/C=N/NC(=S)Nc2ccccc2)nc1 | 12.6% (inactive) | 44.8% (inactive) |  | 16.4% (inactive) | 21% (inactive) | 5.05% (active) | 11.3% (inactive) | 39.4% (inactive) |
| CCCCCCCCCCCCCCCC[N+](C)(CCO)Cc1cnc[nH]1 (centres undefined) | 16.5% (inactive) |  | -43.8% (active) | -18.4% (active) | -51% (active) | -70.5% (active) | -97.7% (active) | -27% (active) |
| COC(=O)[C@@]12OC[C@]34[C@H]([C@@H](O)[C@@H]1O)[C@@]1(C)[C@H](O)C(=O)C=C(C)[C@@H]1C[C@H]3OC(=O)C(OC(C)=O)[C@@H]24 (some centres undefined) | -20.5% (active) | -53.1% (active) |  | -19.2% (active) | -54.1% (active) | -75.8% (active) | -57.8% (active) | -38.2% (active) |
| CCCCCCCCCCCCCCNCc1ccccc1 | 72.9% (inactive) | 96.6% (inactive) |  | 51.2% (inactive) | 86.8% (inactive) | 16.1% (inactive) | 62.5% (inactive) | 42.5% (inactive) |
| CC1=CC(O)C2CC1C2(C)C (centres undefined) | 96% (inactive) and 106% (inactive) | 98.9% (inactive) |  | 101% (inactive) and 98.9% (inactive) | 103% (inactive) | 95.4% (inactive) and 112% (inactive) | 101% (inactive) and 114% (inactive) |  |
| CC1(C)CC([P+](c2ccccc2)(c2ccccc2)c2ccccc2)=NN1 | 6.55% (active) |  | 28.2% (inactive) | 5.67% (active) | 16.6% (inactive) | 18.1% (inactive) | 21.7% (inactive) |  |
| Oc1c(Cl)cc(Cl)c2cccnc12 | 52.4% (inactive) and 43.4% (inactive) | 53.1% (inactive) and 40.3% (inactive) |  | 50.8% (inactive) and 29.1% (inactive) | 40.6% (inactive) and 25.6% (inactive) | 74.6% (inactive) and 69.2% (inactive) | 54.2% (inactive) and 52.3% (inactive) | 54.9% (inactive) and 57.5% (inactive) |
